How the values were obtained:
[1] = target: T1, Ephrin type-B receptor 1 (Homo sapiens) (UniProt P54762); details: at 10 µM
T1 sequence (whole entry): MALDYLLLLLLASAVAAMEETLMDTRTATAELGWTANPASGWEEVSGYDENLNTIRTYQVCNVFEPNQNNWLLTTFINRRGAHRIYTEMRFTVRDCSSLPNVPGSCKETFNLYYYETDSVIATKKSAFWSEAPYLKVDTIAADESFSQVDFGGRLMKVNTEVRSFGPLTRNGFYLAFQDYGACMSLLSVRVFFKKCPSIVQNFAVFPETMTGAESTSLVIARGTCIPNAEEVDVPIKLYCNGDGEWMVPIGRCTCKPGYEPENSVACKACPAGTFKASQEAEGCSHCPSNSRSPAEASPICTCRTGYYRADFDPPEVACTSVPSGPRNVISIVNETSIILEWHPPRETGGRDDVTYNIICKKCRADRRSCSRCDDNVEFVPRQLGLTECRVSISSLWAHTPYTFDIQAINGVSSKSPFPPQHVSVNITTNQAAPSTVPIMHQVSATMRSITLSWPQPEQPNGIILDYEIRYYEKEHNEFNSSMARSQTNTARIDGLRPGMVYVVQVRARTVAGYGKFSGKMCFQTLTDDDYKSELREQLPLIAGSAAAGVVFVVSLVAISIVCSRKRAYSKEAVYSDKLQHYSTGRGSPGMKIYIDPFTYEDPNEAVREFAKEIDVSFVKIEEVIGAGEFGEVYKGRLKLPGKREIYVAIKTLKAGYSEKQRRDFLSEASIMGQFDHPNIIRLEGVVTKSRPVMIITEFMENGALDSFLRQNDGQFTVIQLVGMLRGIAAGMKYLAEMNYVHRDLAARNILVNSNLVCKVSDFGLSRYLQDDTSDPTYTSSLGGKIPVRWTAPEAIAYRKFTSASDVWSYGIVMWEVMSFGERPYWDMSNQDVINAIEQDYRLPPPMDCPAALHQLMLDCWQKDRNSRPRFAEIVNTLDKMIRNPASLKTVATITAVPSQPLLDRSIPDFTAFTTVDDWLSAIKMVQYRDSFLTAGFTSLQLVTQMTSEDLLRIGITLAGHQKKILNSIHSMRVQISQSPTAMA

[2] = target: T2, Ephrin type-B receptor 2 (Homo sapiens) (UniProt P29323); details: at 1 µM
T2 sequence (whole entry): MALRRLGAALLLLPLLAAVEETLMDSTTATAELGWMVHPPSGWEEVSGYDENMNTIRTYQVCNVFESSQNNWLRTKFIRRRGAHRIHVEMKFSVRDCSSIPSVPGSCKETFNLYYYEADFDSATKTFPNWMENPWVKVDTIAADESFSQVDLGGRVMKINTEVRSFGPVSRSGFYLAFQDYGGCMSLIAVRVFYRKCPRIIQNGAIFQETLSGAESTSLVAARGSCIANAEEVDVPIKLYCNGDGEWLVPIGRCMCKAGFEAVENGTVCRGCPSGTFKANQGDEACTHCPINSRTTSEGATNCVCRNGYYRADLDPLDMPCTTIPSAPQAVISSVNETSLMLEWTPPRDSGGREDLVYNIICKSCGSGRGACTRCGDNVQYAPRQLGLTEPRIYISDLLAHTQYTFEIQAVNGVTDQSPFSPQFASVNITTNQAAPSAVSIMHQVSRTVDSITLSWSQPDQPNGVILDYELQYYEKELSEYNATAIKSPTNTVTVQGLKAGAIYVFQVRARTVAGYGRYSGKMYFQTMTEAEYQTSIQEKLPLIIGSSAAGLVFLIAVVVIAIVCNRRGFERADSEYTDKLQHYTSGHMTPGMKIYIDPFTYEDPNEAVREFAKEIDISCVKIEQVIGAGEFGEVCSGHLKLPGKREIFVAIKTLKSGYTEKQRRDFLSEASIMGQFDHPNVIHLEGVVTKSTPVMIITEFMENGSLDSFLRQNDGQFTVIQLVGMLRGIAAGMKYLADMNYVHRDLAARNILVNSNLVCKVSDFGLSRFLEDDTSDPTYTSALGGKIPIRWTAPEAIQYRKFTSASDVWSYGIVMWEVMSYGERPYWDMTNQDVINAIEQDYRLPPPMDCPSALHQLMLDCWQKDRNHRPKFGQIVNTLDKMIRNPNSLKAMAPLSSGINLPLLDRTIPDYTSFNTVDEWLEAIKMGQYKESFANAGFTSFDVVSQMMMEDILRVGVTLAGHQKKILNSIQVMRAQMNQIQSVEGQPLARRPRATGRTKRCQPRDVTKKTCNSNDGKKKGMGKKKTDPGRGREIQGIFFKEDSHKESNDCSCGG

[3] = target: T2, Ephrin type-B receptor 2 (Homo sapiens); details: at 10 µM
[4] = target: T3, Ephrin type-B receptor 3 (Homo sapiens) (UniProt P54753); details: at 1 µM
T3 sequence (whole entry): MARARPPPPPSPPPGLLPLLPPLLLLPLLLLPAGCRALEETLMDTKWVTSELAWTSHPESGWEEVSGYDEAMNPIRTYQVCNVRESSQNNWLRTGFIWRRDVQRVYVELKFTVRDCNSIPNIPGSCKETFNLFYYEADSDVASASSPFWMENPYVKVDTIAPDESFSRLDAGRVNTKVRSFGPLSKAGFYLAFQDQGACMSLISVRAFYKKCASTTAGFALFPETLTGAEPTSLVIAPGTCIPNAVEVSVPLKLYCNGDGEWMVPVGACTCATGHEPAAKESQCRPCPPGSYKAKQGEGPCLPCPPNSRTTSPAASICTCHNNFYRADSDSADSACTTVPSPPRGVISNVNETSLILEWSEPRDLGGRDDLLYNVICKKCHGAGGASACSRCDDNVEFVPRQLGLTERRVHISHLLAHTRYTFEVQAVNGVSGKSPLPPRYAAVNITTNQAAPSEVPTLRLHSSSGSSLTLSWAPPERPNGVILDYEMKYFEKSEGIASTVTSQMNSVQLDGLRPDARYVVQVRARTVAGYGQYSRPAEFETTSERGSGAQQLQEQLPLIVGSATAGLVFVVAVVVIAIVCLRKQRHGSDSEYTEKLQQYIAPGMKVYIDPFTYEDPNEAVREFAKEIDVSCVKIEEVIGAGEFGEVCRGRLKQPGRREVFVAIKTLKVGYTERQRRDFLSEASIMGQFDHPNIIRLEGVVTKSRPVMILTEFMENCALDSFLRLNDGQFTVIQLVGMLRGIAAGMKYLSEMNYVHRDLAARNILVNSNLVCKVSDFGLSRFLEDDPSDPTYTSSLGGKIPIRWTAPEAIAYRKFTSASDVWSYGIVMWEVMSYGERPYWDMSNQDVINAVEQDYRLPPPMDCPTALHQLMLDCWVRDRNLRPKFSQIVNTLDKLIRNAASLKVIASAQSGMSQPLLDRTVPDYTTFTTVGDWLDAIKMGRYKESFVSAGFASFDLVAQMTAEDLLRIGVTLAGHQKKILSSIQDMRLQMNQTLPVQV

[5] = target: T3, Ephrin type-B receptor 3 (Homo sapiens); details: at 10 µM
[6] = target: T4, Ephrin type-B receptor 4 (Homo sapiens) (UniProt P54760); details: at 1 µM
T4 sequence (whole entry): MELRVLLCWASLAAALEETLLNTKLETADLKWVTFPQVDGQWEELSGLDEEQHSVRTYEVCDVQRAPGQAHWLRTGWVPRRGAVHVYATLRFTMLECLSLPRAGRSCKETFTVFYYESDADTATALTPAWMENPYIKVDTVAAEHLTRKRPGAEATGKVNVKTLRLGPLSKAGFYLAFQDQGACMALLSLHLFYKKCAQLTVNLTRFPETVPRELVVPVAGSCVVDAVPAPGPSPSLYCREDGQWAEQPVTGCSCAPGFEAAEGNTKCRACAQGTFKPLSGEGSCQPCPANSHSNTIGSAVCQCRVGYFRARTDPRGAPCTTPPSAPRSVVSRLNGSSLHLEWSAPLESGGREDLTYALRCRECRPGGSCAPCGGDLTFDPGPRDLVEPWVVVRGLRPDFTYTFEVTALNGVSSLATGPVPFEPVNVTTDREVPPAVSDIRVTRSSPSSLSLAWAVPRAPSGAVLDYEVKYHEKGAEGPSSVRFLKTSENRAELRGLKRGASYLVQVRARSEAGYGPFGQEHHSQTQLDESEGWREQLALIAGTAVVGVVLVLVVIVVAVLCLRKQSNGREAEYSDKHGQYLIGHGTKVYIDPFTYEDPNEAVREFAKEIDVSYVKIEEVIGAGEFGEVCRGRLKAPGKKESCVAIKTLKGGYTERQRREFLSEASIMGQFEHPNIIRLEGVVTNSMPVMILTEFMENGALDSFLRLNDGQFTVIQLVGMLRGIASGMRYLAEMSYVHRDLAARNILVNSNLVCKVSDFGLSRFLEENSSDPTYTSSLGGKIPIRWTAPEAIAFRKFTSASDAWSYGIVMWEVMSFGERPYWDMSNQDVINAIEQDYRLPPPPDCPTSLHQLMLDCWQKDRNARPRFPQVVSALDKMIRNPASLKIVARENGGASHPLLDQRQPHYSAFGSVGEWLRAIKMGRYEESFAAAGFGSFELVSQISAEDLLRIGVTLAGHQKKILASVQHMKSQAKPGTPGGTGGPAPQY

[7] = target: T4, Ephrin type-B receptor 4 (Homo sapiens); details: at 10 µM
[8] = target: Receptor tyrosine-protein kinase erbB-4 (Homo sapiens) (UniProt Q15303); details: at 1 µM
[9] = target: Receptor tyrosine-protein kinase erbB-4 (Homo sapiens) (UniProt Q15303); details: at 10 µM
[10] = target: Focal adhesion kinase 1 (Homo sapiens) (UniProt Q05397); details: at 1 µM
Sequence of Focal adhesion kinase 1 (Homo sapiens) (Q05397 2-1052 limits assumed): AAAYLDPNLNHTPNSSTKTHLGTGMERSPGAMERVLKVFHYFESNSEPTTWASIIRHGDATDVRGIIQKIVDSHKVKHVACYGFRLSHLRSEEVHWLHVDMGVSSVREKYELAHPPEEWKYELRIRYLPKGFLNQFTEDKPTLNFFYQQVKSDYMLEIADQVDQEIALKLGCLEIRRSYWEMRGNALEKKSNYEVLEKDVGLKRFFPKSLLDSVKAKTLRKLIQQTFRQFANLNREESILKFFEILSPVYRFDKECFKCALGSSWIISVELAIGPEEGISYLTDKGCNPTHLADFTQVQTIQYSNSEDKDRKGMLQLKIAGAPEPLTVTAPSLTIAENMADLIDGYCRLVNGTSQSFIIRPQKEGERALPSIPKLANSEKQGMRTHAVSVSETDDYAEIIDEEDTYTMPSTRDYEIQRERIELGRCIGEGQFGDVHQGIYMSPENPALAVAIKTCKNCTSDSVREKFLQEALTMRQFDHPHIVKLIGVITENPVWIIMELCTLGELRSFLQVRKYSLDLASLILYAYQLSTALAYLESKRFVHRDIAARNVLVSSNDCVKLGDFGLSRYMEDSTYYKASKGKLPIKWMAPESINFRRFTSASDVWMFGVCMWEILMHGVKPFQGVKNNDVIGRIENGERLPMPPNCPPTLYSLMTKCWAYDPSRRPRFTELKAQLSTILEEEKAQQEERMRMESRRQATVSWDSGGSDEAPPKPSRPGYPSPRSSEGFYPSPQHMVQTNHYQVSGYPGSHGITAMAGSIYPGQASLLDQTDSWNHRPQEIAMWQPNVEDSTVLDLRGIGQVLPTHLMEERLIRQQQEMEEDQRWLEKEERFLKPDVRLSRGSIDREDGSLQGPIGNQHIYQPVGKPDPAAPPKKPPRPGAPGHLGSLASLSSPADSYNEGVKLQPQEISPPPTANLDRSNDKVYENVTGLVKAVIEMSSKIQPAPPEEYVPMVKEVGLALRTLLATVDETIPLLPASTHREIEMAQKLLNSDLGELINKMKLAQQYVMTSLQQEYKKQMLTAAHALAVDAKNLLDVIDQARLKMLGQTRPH

Sequence of Receptor tyrosine-protein kinase erbB-4 (Homo sapiens) (Q15303 whole entry): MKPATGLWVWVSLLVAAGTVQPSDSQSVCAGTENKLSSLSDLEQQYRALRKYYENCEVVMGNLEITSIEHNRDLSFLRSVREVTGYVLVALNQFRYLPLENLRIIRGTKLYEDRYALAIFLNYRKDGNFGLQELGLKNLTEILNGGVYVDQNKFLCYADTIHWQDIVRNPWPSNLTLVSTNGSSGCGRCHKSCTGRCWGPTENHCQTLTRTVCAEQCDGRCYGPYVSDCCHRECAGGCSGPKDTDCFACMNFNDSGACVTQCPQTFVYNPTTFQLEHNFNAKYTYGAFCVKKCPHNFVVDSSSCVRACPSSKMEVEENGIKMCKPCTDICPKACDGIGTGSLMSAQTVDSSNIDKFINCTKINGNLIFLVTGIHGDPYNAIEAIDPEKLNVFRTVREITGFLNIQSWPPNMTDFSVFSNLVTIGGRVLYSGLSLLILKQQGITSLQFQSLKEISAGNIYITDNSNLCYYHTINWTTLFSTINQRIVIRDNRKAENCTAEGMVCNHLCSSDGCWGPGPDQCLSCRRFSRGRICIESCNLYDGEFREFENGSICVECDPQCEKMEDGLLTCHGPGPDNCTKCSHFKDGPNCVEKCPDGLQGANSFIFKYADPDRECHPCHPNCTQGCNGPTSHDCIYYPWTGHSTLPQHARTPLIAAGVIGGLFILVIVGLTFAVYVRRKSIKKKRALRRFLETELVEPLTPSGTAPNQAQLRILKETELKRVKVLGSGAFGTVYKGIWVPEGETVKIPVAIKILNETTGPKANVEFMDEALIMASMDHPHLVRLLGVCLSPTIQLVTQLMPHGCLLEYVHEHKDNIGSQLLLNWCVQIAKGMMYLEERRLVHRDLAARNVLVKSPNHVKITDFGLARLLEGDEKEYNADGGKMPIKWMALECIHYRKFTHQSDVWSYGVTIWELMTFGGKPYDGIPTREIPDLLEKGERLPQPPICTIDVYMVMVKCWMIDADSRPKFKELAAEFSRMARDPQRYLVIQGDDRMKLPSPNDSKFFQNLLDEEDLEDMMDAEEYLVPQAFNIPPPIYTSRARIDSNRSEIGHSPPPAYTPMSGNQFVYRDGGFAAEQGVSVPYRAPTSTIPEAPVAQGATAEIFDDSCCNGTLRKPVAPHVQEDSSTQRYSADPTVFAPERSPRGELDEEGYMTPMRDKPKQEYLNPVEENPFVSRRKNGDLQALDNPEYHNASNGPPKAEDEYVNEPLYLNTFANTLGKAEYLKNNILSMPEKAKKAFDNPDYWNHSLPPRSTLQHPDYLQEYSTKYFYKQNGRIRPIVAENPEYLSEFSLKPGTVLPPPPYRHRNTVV

## Cc1ccc(S(=O)(=O)/C=C/C#N)cc1
[1]
  residual activity: 92%
[2]
  residual activity: 122%
[3]
  residual activity: 126%
[4]
  residual activity: 118% (inactive)
[5]
  residual activity: 111%
[6]
  residual activity: 97%
[7]
  residual activity: 90%
[8]
  residual activity: 95%
[9]
  residual activity: 90%
[10]
  residual activity: 105%

— ChEMBL document CHEMBL2218924, “A broad activity screen in support of a chemogenomic map for kinase signalling research and drug discovery” (Biochem J, 2013)
